Vaccinia Venus – qHTS for Stage-Specific Inhibitors of Vaccinia Orthopoxvirus: Venus Reporter Primary qHTS | Vaccinia virus Venus reporter expression, fluorescence | Potency, µM (series often up to 36.5 µM), actives largely listed as inhibitors | 330,000 compounds, 0.46% hits; calls by dose curve; tested in A549 cells; note: nearly all actives have a fitted effect of over 30% in size
HCMV inh – qHTS Assay for inhibitors of the human cytomegalovirus (HCMV) | activity change, negative = inhibition, % at 57.5 µM | HFF cells, HCMV-luciferase reporter, 72 h; stronger effect = lower value | 410,000 compounds, 4.5% hits; in the data active = activity change below about -60%; inconclusive = no clear call, values can overlap the other calls; inactive = above about -39%
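Human foreskin fibroblasts infected with luciferase-reporter HCMV at MOI 1 PFU/cell, compounds at two doses. Luciferase measured 72 h post infection; normalized to buffer-only basal and Salinomycin (10uM) controls.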
FMDV inh – High Throughput Screening for Foot and Mouth Disease Virus Antivirals. Potency, µM (series often up to 57.9 µM), actives largely listed as inhibitors. FMDV antiviral cell-based qHTS. 410,000 compounds, 1.2% hits; calls by dose curve; tested in HEK293T cells; note: read-out not given here; nearly all actives have a fitted effect of over 45% in size
MARV entry inh – qHTS for inhibitors of binding or entry into cells for Marburg Virus. AID 540276, 2011. Potency, µM (series often up to 37.8 µM), usual class: inhibitors. 300,000 compounds, 1.8% hits. Marburg virus pseudotyped entry inhibition, cell reporter; calls by dose curve; tested in HEK293 cells
Lassa entry inh – qHTS for Inhibitors of binding or entry into cells for Lassa Virus; AID 540256, 2011; Potency, µM (titrated, usually from 37.9 µM), hits mostly inhibitors; 300,000 compounds, 1.2% hits; Lassa virus pseudotype entry inhibition, cell reporter; calls by dose curve; tested in HEK293 cells; note: nearly all actives have a fitted effect of over 50% in size
VACV mCherry inh – qHTS for Stage-Specific Inhibitors of Vaccinia Orthopoxvirus: mCherry Reporter Primary qHTS; 310,000 compounds, 0.63% hits; Potency, µM (series often up to 36.5 µM), usual class: inhibitors; Vaccinia virus mCherry reporter infection, fluorescence; calls by dose curve; tested in A549 cells; note: nearly all actives have a fitted effect of over 35% in size
Hits are given with their value; 0 = inactive; ? = inconclusive; - = no result given; ! = not confirmed by another sample; [ ] = remark or other dose. This is a sample that favours compounds with a hit; in the whole collection about 6.5% have one here.

SMILES | Vaccinia Venus | HCMV inh | FMDV inh | MARV entry inh | Lassa entry inh | VACV mCherry inh
CS(=O)(=O)c1ccc(C(=O)OCC(=O)NC(=O)NC2CCCCC2)cc1[N+](=O)[O-] | 0 | - | - | - | - | 0
CC1CCCN(CCCOc2ccc(Cl)cc2Br)C1 (stereo unspecified) | 0 | 0 | 0 | ? | 0 | 0
Cc1c(NC(=O)C(C)N2C(=O)C3C4C=CC(C4)C3C2=O)c(=O)n(-c2ccccc2)n1C (stereo unspecified) | 0 | -66 | 0 | 0 | - | 0
Cc1ccc(OCC(=O)Nc2ccc(C(=O)Nc3ccccc3C(=O)O)cc2)cc1C | 0 | 0 | 0 | - | - | 0
COc1ccc(CN(C(=O)c2nsc(Cl)c2Cl)C(C(=O)NC2CCCC2)c2ccc(C)cc2)cc1 (stereo unspecified) | 0 | ? | 0 | ? | 16µM | 0
C[C@@H]1CCCCO[C@@H](CN(C)Cc2ccc(C(=O)O)cc2)[C@@H](C)CN([C@H](C)CO)C(=O)c2cc(NS(C)(=O)=O)ccc2O1 | - | 0 | - | - | - | -
COc1ccc(CNC(=S)N/N=C(/C)c2ccccc2)cc1 | 0 | 0 | 0 | ? | 14µM | 0
O=C(CCNS(=O)(=O)c1ccccc1)N1CCN(C(c2ccccc2)c2ccccc2)CC1 | - | 0 | - | - | - | -
CC(=O)N1CCc2cc(S(=O)(=O)Nc3ccc(C)cc3)ccc21 | 0 | -63.7 | 0 | ? | 0 | 0
COc1cccc(NC(=O)N2CCc3nc(Nc4ccc(C(C)C)cc4)ncc3C2)c1 | ? | -69 | 0 | - | - | 0
Cc1cc(SC(C)C(=O)Nc2c(C)n(C)n(-c3ccccc3)c2=O)nc2ccccc12 (stereo unspecified) | ? | 0 | 0 | 0 | 0 | 0[1.46 µM]
Cc1cccc(Oc2ccc(NC(=O)c3ccccc3C(=O)O)cc2)c1C | 0 | 0 | 0 | 0 | 0 | ?
C/C(=N\Nc1cc(N2CCCCC2)nc(C)n1)c1ccc(Br)cc1 | - | -67 | ? | - | - | -
CC1CCCCN1C(=O)CSc1nc2ccccc2nc1Cc1ccccc1 (stereo unspecified) | 0 | -72 | 0 | - | ? | 0
CS(=O)(=O)N1CCC2(CCCN(Cc3cc(C(F)(F)F)cc(C(F)(F)F)c3)C2)CC1 | - | - | 0 | - | - | -
COc1ccc(-c2nc(CSCC(=O)N3CCN(c4cc(Cl)ccc4C)CC3)c(C)o2)cc1 | ? | -80.3 | ? | ? | 0 | ?
O=[N+]([O-])c1ccc(/C=N/NS(=O)(=O)c2ccc(Cl)cc2)o1 | 0 | 0 | 0 | 0 | 0 | 0
CCn1cnc2sc(C(=O)N(Cc3ccc(N(C)C)cc3)Cc3ccco3)c(C)c2c1=O | 0 | 0 | 0 | 5µM | ? | -
CN(C)S(=O)(=O)c1cccc(CSCc2cccc(S(=O)(=O)N(C)C)c2)c1 | 0 | -92 | ? | ? | ? | 0
O=C(CNC(=O)c1ccco1)N/N=C/c1cc(Br)ccc1O | ? | 0 | 0 | 2µM | - | ?
CCOC(=O)C1(C(=O)OCC)N=C(c2ccccc2)C=C1c1ccccc1 | - | 0 | - | - | - | -
CC(C)CO/N=C1\C[C@@H](O)[C@@H](O)[C@@H]2[C@@H]3C(=O)N(C[C@@H]4CCCO4)C(=O)[C@@H]3CC[C@H]12 | - | - | - | 0 | - | -
CCOc1ccc(C(=O)NCc2nc(-c3ccc(Cl)cc3)no2)cc1OCC | 0 | 0 | 0 | ? | 0 | 0
CC(=O)Nc1ccc(S(=O)(=O)Nc2ccc3c(c2)OCCO3)cc1Cl | 0 | -88 | 0 | 0 | 0 | 0
C/C=C/C(=O)N1c2ccc(C)cc2C(C)=CC1(C)C | - | 0 | 0 | - | - | -
SMILES | Vaccinia Venus | HCMV inh | FMDV inh | MARV entry inh | Lassa entry inh | VACV mCherry inh
COc1ccccc1N(CC(=O)N1CCCCCC1)S(=O)(=O)c1ccc(C)cc1 | 0 | 0 | 0 | ? | 0 | 0
NC(=O)c1ccsc1NC(=O)CCc1ccccc1 | - | 0 | 0 | - | - | -
C/C(CC(=O)N1CCCC1)=N\NC(=O)c1cc2ccccc2cc1O | - | ? | 0 | - | - | -
O=C(C1CCN(S(=O)(=O)c2cccc3cccnc23)CC1)N1CCN(c2ccc(Cl)cc2)CC1 | 0 | -79.2 | 0 | 0 | - | 0
O=C(Nc1ccc(C(=O)N2CCOCC2)cc1)c1cnn2c(C(F)F)cc(-c3ccccc3)nc12 | ? | 0 | 0 | ? | 0 | ?
COCC(=O)N1C[C@H]2CON(C)[C@H]2C[C@H]1c1cccc(-c2cc(Cl)cc(Cl)c2)c1 | - | 0 | - | - | - | -
O=C(Nc1ccc2nc3n(c(=O)c2c1)CCCC3)c1cncc(Br)c1 | 0 | -63 | 0 | - | - | 0
Cc1cccc(C(=O)Nc2cccc3c2CCCC3)c1 | 0 | -101 | 0 | 0 | 0 | 0
C=C1CCCC2OC(CC3=CC4/C(C)=C/CC(C)CC(/C=C(\C)C(O)C5CC(O)C(O)C(CCC(O)/C=C/C(C)=C/CCC6=NCCC(C3)C64C)O5)OC(=O)CC3OC(C(O)C1)C(O)C3O)CC(O)C2O (stereo unspecified) | - | -78 | - | - | - | -
CSc1ccc(/C=C/c2nc3ccccc3n2S(=O)(=O)c2ccc(Br)cc2)cc1 | 0 | ? | 0 | ? | ? | 0
CCCc1nc2ccccc2n1CC(O)COc1ccc(C(=O)OC)cc1 (stereo unspecified) | 0 | 0 | 28µM | ? | 0 | 0
C[C@@H]1CN(Cc2ccc3c(c2)CN(Cc2nc(-c4ccccc4)cs2)CCO3)C[C@H](C)O1 | 0 | - | ? | - | - | 0
Cc1cc(N2CCN(c3ccccc3)CC2)nc(-c2ccccc2)n1 | 0 | 0 | 0 | 0 | ? | 0
CSc1nc2ccc(NC(=O)c3ccco3)cc2s1 | 0 | 0 | 0 | ? | 0 | 0
CCC1CCCCN1CCCNC(=O)c1ccc2c(c1)N(Cc1cccc(C)c1)C(=O)c1ccccc1S2(=O)=O (stereo unspecified) | ? | -64 | 0 | ? | ? | 0
Fc1cccc(Nc2nc(-c3ccncc3)nc3ccccc23)c1 | - | 0 | 25µM | ? | 0 | -
